GPR151 ag: human GPR151 activation; AID 1508602; activation, % at 11.2 µM; 1% of 650,000 active; PathHunter beta-arrestin GPR151 cells, luminescence; in the data active = activation above about 4.9%
FBW7 activator: activators of human E3 ligase FBW7 | 0.13% of 650,000 active | normalized activity (activation), % at 26.1 µM | AlphaScreen FBW7–phospho-cyclin E peptide binding, activator screen | Q969H0; in the data active = normalized activity above about 1.9%;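 note: purified mutant Fbw7 with reduced substrate affinity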
Target sequence (Q969H0 whole entry, looked up): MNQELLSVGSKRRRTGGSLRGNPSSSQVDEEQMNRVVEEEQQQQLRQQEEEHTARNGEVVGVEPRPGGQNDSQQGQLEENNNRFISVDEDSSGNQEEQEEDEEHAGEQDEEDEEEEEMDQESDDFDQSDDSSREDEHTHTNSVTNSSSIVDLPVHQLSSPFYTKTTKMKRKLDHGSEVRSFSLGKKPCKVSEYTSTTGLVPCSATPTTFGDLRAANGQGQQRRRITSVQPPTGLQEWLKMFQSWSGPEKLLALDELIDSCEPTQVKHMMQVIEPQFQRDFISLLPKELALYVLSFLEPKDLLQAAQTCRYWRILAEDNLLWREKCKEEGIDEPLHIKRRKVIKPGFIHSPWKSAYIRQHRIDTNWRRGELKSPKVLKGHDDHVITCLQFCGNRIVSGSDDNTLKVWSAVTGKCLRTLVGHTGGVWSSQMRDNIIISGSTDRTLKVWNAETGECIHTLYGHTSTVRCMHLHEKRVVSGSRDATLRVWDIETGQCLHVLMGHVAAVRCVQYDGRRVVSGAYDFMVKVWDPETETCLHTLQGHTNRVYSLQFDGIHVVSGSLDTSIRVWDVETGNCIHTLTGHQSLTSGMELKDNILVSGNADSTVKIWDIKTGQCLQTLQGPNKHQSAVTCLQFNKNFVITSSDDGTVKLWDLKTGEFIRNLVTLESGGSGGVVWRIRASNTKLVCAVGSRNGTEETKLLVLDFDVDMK
TEAD-YAP inh: TEAD-YAP interaction inhibition; HEK-TIYL cells, TEAD-Gal4/YAP UAS-luciferase luminescence; inhibition, % at 9.12 µM; 1.4% of 640,000 active; AID 1259422; in the data active = inhibition above about 32%
MITF inh: human MITF inhibition, primary screen; O75030; AlphaScreen MITF homodimerization, bead proximity signal; inhibition, % at 2.6 µM; 0.91% of 650,000 active; AID 1259374; in the data active = inhibition above about 50%
Of the large screens only hits and unclear results are named; the others gave an inactive call. Compounds with a hit are over-represented: about 3.5% of the library has one in this group of screens.

COc1ccc(CNC(=O)CCCn2c(SCC(=O)Nc3ccc(OC)cc3OC)nc3cc4c(cc3c2=O)OCO4)cc1	none
CCN1C(=O)c2cccc3c(N4CCCC4)ccc(c23)C1=O	FBW7 activator 2.1
O=C(CCN1C(=O)/C(=C/C=C/c2ccccc2)SC1=S)Nc1ccccn1	none
Cc1sc(NC(=O)Cc2ccc(Br)cc2)c(C#N)c1C	none
O=Cc1ccc(-c2ccc(NC3CC3)nc2)cc1	TEAD-YAP inh 34
CCNc1ncc(C)c(NCCCN2CCCC2=O)n1	none
CC(=O)Nc1ccccc1OCCOc1ccccc1NC(C)=O	none
COc1cccc(N2CCN(C(=O)c3[nH]c(C)c(C(C)=O)c3C)CC2)c1	TEAD-YAP inh 40.1
COc1ccc(C(C)=O)cc1CSc1nc2ccccc2c(=O)n1NC(=O)c1ccccc1	none
CCCc1cc(C(=O)Nc2ccc(F)cc2F)no1	none
Nc1ccc(C(=O)N/N=C/c2ccccc2)cc1	none
CCC(C)NC(=O)c1cn(C2CCCCC2)c(=O)c2c1c1ccccc1n2C (stereo not given)	FBW7 activator 2.3
Cc1ccc(CN(CC(=O)O)Cc2cn(-c3ccccc3)nc2-c2cccs2)cc1	TEAD-YAP inh 60
CCCCOC(=O)c1cccc(N2C(=O)C3C4CCC(C4)C3C2=O)c1 (stereo not given)	none
CC(=O)c1ccc(C(=O)Nc2nccs2)cc1	none
O=C(Cc1ccc(F)cc1)Nc1ccc(CN2CCN(c3ccccn3)CC2)cc1	none
COc1ccc(C(=O)Nn2c(SCc3ccc(C)cc3)nc3ccccc3c2=O)cc1	TEAD-YAP inh 38
CCCCC(=O)NC1(C(F)(F)F)NC(=O)N(c2ccccc2)C1=O (stereo not given)	none
COc1ccc(N2CCN(CCN3CCCCC3)CC2)cc1	MITF inh 82
NC1=NC(=Nc2ccc3c(c2)OCCO3)c2ccccc21	none
Cc1cc([N+](=O)[O-])nn1CC(=O)NCc1ccc(F)cc1C(F)(F)F	TEAD-YAP inh 44
CCOCCCNC(=O)c1ccc([N+](=O)[O-])cc1	none
CCc1ccc(C2=CC(c3cc(OC)ccc3OC)n3ncnc3N2)cc1 (stereo not given)	TEAD-YAP inh 51.3
c1cnc(Nc2nc(Nc3ccc4c(c3)OCO4)c3[nH]cnc3n2)cn1	FBW7 activator 20.0
Cc1cc(=O)oc2c1ccc1oc(C(=O)c3ccccc3)c(-c3ccccc3)c12	TEAD-YAP inh 72.0
O=C(CSc1nc2ccccc2c(=O)n1CCCN1CCCCC1)Nc1nccs1	TEAD-YAP inh 42
CC(=O)Nc1ccc(Nc2nc(-c3cccc(N)c3)nc3c2ncn3-c2ccccc2)cc1	TEAD-YAP inh 41
CN(C)c1ccc(C(=O)c2ccc(N(C)C)c3ccccc23)cc1	TEAD-YAP inh 50
Cc1ccc(NC(=O)CSc2ccccc2C(=O)OC2CCOC2=O)cc1 (stereo not given)	none
CCOc1ccc(C(=O)n2nc(N)c3cc4cc(OC)ccc4nc32)cc1	TEAD-YAP inh 38
O=C(NC1CCCCCC1)c1ccc2c(c1)OCO2	TEAD-YAP inh 44
COc1ccc(OC)c(-n2c(=S)sc3c(=O)n(-c4ccccc4C)c(SCC#N)nc32)c1	none
COc1ccccc1C1(NC(=O)CCn2cccn2)CCCC1	none
CC(C)NC(=O)c1ccccc1NS(=O)(=O)c1ccc2ccccc2c1	none
O=C(NCc1cccc(Oc2ccc(F)cc2)c1)c1ccccn1	TEAD-YAP inh 54
COc1cc([N+](=O)[O-])cc2c1NC(c1ccncc1)C1CC=CC21 (stereo not given)	none
COc1ccc(Nc2nc(-c3ccccn3)cs2)cc1	TEAD-YAP inh 43
CCN(CC)C(=O)CSc1nnc(-c2ccccn2)n1-c1ccccc1C	none
CC(C)(C)OC(=O)N/N=C\c1cccs1	FBW7 activator 5.6
